Source: PubChem BioAssay (NCATS)
Inconclusive results are not listed. Active and inactive are the calls of the source. Calls come from the whole dose curve; as a rule, active = well fitted inhibition curve with a large enough effect; inconclusive = small, poorly fitted or top-dose-only effect; inactive = flat fitted curve, though single readings scatter.

Key:
Experiment in all cases: qHTS profiling for inhibitors of Plasmodium falciparum proliferation (AID 504749); note: nearly all actives have a fitted effect of over 60% in size
Conditions in all cases: P. falciparum in erythrocytes, SYBR Green DNA, 72 h; series mostly up to 28.7 µM
CP250 = system: CP250
Summary of the method: (§1)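 Fluorescence of SYBR Green-bound parasite DNA, read at 485/535 nm, served as the growth measure. Infected erythrocytes were cultured with compound 72 h; artemisinin (0.29 uM) and DMSO wells defined the normalization range.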

CP252 = system: CP252
Summary of the method: as §1

CP256 = system: CP256
Summary of the method: as §1

CP260 = system: CP260
Summary of the method: as §1

CP262 = system: CP262
Summary of the method: as §1

CP265 = system: CP265
Summary of the method: as §1

CP266 = system: CP266
Summary of the method: as §1

CP268 = system: CP268
Summary of the method: as §1

CP269 = system: CP269
Summary of the method: as §1

CP286 = system: CP286
Summary of the method: as §1

CP291 = system: CP291
Summary of the method: as §1

CP297 = system: CP297
Summary of the method: as §1

CP305 = system: CP305
Summary of the method: as §1

CP315 = system: CP315
Summary of the method: as §1

CP325 = system: CP325
Summary of the method: as §1

CP329 = system: CP329
Summary of the method: as §1

CP335 = system: CP335
Summary of the method: as §1

DFO2036 = system: DFO2036
Summary of the method: as §1

DIV14 = system: DIV14
Summary of the method: as §1

DIV17 = system: DIV17
Summary of the method: as §1

Measured: Potency
Potency is the fitted concentration of half-maximal effect.

COc1ccc([C@@H]2CNC(=O)C2)cc1OC1CCCC1
inactive: CP250 | CP252 | CP256 | CP260 | CP262 | CP265 | CP266 | CP268 | CP269 | CP286 | CP291 | CP297 | CP305 | CP315 | CP325 | CP329 | CP335 | DFO2036 | DIV14 | DIV17

OCC(O)C(O)C(O)CO (centres undefined)
inactive: CP250 | CP252 | CP256 | CP260 | CP262 | CP265 | CP266 | CP268 | CP269 | CP286 | CP291 | CP297 | CP305 | CP315 | CP325 | CP329 | CP335 | DFO2036 | DIV14 | DIV17

CCCCCCCCCCCC(CC1OC(=O)C1CCCCCC)OC(=O)C(CC(C)C)NC=O (centres undefined)
inactive: CP262 | CP266 | CP315
active: CP250 447 nM | CP252 794 nM | CP256 708 nM | CP260 794 nM | CP265 631 nM | CP286 1000 nM | CP335 675 nM | DFO2036 501 nM

COc1ccc2c(c1OC)C(=O)OC2[C@H]1c2c(cc3c(c2OC)OCO3)CCN1C (some centres undefined)
inactive: CP250 | CP252 | CP256 | CP260 | CP262 | CP265 | CP266 | CP268 | CP269 | CP286 | CP291 | CP297 | CP305 | CP315 | CP325 | CP329 | CP335 | DFO2036 | DIV14 | DIV17

Nc1nc2c(c(=O)[nH]1)N(C=O)[C@H](CNc1ccc(C(=O)N[C@@H](CCC(=O)O)C(=O)O)cc1)CN2
inactive: CP250 | CP252 | CP256 | CP260 | CP262 | CP265 | CP266 | CP268 | CP269 | CP286 | CP297 | CP305 | CP315 | CP325 | CP329 | CP335 | DFO2036 | DIV14 | DIV17

COc1cccc2c1C(=O)c1c(O)c3c(c(O)c1C2=O)C[C@@](O)(C(=O)CO)C[C@@H]3O[C@H]1C[C@H](N)[C@H](OC2CCCCO2)[C@H](C)O1 (some centres undefined)
active: CP250 2510 nM | CP252 11200 nM | CP256 8910 nM | CP260 2240 nM | CP265 8910 nM | CP266 7570 nM | CP268 8490 nM | CP269 5360 nM | CP286 2000 nM | CP291 6750 nM | CP297 6750 nM | CP305 6010 nM | CP315 16900 nM | CP325 7570 nM | CP329 6750 nM | CP335 3010 nM | DFO2036 3550 nM | DIV14 3790 nM | DIV17 2390 nM
inactive: CP262

CCC(C(=O)O)C1CCC(C)C(C(C)C(O)C(C)C(=O)C(CC)C2OC3(C=CC(O)[C@@]4(CC[C@](C)(C5CC[C@@](O)(CC)C(C)O5)O4)O3)C(C)CC2C)O1 (some centres undefined)
active: CP250 1120 nM | CP252 891 nM | CP256 2000 nM | CP260 631 nM | CP262 849 nM | CP265 1260 nM | CP266 1350 nM | CP268 1070 nM | CP269 675 nM | CP286 794 nM | CP291 675 nM | CP297 757 nM | CP305 675 nM | CP315 478 nM | CP325 849 nM | CP329 601 nM | CP335 379 nM | DFO2036 794 nM | DIV17 601 nM
